PubChem BioAssay (EPA / NIEHS)
Active and inactive are the calls of the source. The calls were made as follows: active = hit-call score of the fitted dose curve at least 0.9, where 1 is the maximum; inactive = score below 0.9.

Assay: CCTE_Shafer_MEA_acute_cross_correlation_HWHM: CCTE's Neural Acute Assay for Cross Correlation at Half Width at Half Maximum, Shafer Lab (AID 2284026)
Procedure: CCTE_Shafer_MEA_acute assay is conducted using Axion Biosystems 48 well microelectrode array (MEA) plates and Maestro recording system. Each well of the MEA plate contains a grid of 16 microelectrodes embedded in the culture surface. Electrically active cells, such as neurons, can be cultured over the electrodes, and electrical activity in these cells can be recorded extracellularly. The spontaneous firing of neurons is captured from each electrode on a microsecond timescale providing both temporally and spatially precise data. […] The CCTE_Shafer_MEA_acute assay uses primary cultures of rat cortical neurons. As these cultures mature over time, neural networks develop functional activity and form cohesive networks in which electrical activity can be highly coordinated. Baseline 40-minute recordings are made on days post-plating 13 or 15, followed by a secondary 40-minute recording after chemical exposure.CCTE_Shafer_MEA_acute_cross_correlation_HWHM is a component of the CCTE_Shafer_MEA_acute assay. It measures the distance along the x-axis (phase lag) from the left half maximum height to the center of the cross-correlogram of action potential firing during a recording in a microelectrode array (MEA) using Axion Biosystems Maestro 768 channel amplifier with the AxIS adaptive spike detector. Smaller values indicate a narrower correlogram (greater synchrony). The recordings before and after chemical treatment are used to calculate a percent change in the half width at half maximum of the cross-correlogram in each well.Data from the assay component CCTE_Shafer_MEA_acute_cross_correlation_HWHM was analyzed into 1 assay endpoint. This assay endpoint, CCTE_Shafer_MEA_acute_cross_correlation_HWHM, was analyzed in the negative analysis fitting direction relative to DMSO as the negative control and baseline of activity. Using a type of functional reporter, gain or loss-of-signal activity can be used to understand electrical activity.
Spontaneous activity in the cortical cultures was recorded using an Axion Biosystems Maestro 768 channel amplifier and Axion Integrated Studios (AxIS) v1.8 (or later) software. The amplifier recorded from all channels simultaneously (gain = 1200 x; sampling rate = 12.5 kHz/channel): raw signals were filtered with a Butterworth band-pass filter (300-5000 Hz), which filters out slower local field potentials leaving only fast potentials, i.e., "spikes", arising from extracellular currents associated with action potentials (Pine 2006; Wheeler and Nam 2011). On-line spike detection of filtered signals was conducted with the AxIS adaptive spike detector, using a threshold of 8x the root mean squared (rms) noise on each channel. Any electrodes with rms noise levels greater than 5 uV were grounded (e.g., no data were recorded). Once grounded, an electrode was grounded for the duration of the experiment. All recordings were conducted at 37 C. Wells were deemed usable if on the day of the exposure >/= 10 electrodes were active (defined as >/= 5 spikes/min). On DIV 13 or 15, a minimum of three wells from one cortical culture preparation were treated with each compound (0.03-40 uM). Prior to recording baseline activity, each mwMEA plate was placed in the Maestro at 37 C and allowed to sit for 20 min while firing rates stabilized. Baseline activity (40 min) was recorded before the addition of each compound. An additional 40 min of spontaneous activity was recorded in the presence of each compound. Changes in network parameters relative to baseline were assessed following compound treatment.

Row | Structure (SMILES) | AC50 | outcome
1 | CCCC(=NOCC)C1=C(O)CC(CC(C)SCC)CC1=O (stereo unspecified) | 30.7 µM (active) | –
2 | CCOc1cc(C(C)(C)C)ccc1C1COC(c2c(F)cccc2F)=N1 (stereo unspecified) | 20 µM (active) | –
3 | CCOC(=O)C(C)OC(=O)c1cc(Oc2ccc(C(F)(F)F)cc2Cl)ccc1[N+](=O)[O-] (stereo unspecified) | – | inactive
4 | Clc1nc(Cl)nc(Nc2ccccc2Cl)n1 | – | inactive
5 | COP(=S)(OC)SCn1nnc2ccccc2c1=O | – | inactive
6 | CCOc1nc(F)cc2nc(S(=O)(=O)Nc3c(Cl)cccc3Cl)nn12 | – | inactive
7 | Cc1c(COC(=O)[C@@H]2[C@H](/C=C(\Cl)C(F)(F)F)C2(C)C)cccc1-c1ccccc1 | 2.29 µM (active) | –
8 | CN/C(=N\[N+](=O)[O-])NCc1cnc(Cl)s1 | – | inactive
9 | Nc1c(Cl)c(F)nc(OCC(=O)O)c1Cl | – | inactive
10 | Cc1ccc(N=CN(C)C=Nc2ccc(C)cc2C)c(C)c1 | – | inactive
11 | CNC(=O)Oc1cccc2ccccc12 | – | inactive
12 | CC1(C)C(C(=O)OC(C#N)c2cccc(Oc3ccccc3)c2)C1(C)C (stereo unspecified) | 28.6 µM (active) | –
13 | N#CN=C1SCCN1Cc1ccc(Cl)nc1 | – | inactive
14 | N#Cc1c[nH]cc1-c1cccc2c1OC(F)(F)O2 | 20 µM (active) | –
15 | CC(C)N1C(=O)N(c2ccccc2)CSC1=NC(C)(C)C | 20 µM (active) | –
16 | CC1(C)C(C=C(Cl)Cl)C1C(=O)OC(C#N)c1cccc(Oc2ccccc2)c1 (stereo unspecified) | – | inactive

Row | Structure (SMILES) | AC50 | outcome
17 | Cn1c(-c2ccccc2)cc(-c2ccccc2)[n+]1C | 20 µM (active) | –
18 | OC(c1ccc(Cl)cc1)(c1ccc(Cl)cc1)C(Cl)(Cl)Cl | 5.32 µM (active) | –
19 | CO/N=C(/C1=NOCCO1)c1ccccc1Oc1ncnc(Oc2ccccc2Cl)c1F | 20 µM (active) | –
20 | Cc1nc(N(C)C)nc(OC(=O)N(C)C)c1C | – | inactive
21 | C=C(C)CN(CC)c1c([N+](=O)[O-])cc(C(F)(F)F)cc1[N+](=O)[O-] | – | inactive
22 | CCCCC(O)(Cn1cncn1)c1ccc(Cl)cc1Cl (stereo unspecified) | – | inactive
23 | CC(C)=CC1C(C(=O)OCc2coc(Cc3ccccc3)c2)C1(C)C (stereo unspecified) | – | inactive
24 | CCOP(=O)(OCC)Oc1nc(Cl)c(Cl)cc1Cl | 34.8 µM (active) | –
25 | O=C(Nc1ccccc1-c1ccc(Cl)cc1)c1cccnc1Cl | 23.5 µM (active) | –
26 | COCC(=O)N(c1c(C)cccc1C)C(C)C(=O)OC (stereo unspecified) | – | inactive
27 | CC(C)C1(C)N=C(c2ncccc2C(=O)O)NC1=O (stereo unspecified) | – | inactive
28 | CC1(C)CCC(=Cc2ccc(Cl)cc2)C1(O)Cn1cncn1 (stereo unspecified) | – | inactive
29 | CC(C)N1C(=O)c2ccccc2NS1(=O)=O | – | inactive
30 | COC(=O)N(C(=O)N1CO[C@@]2(C(=O)OC)Cc3cc(Cl)ccc3C2=N1)c1ccc(OC(F)(F)F)cc1 | 24.3 µM (active) | –
31 | CCCN(CC)CC1COC2(CCC(C(C)(C)C)CC2)O1 (stereo unspecified) | – | inactive
